Results filed as inconclusive are left out. Entries that show only a call come without a potency. A number with no mark means an inactive call. Calls of active or inactive are those of the source. Calls follow the shape of the dose curve; as a rule, active = well fitted cell-killing curve with a large enough effect in the repeat runs; inconclusive = weak or mixed curves; inactive = flat fitted curve, though single readings scatter.
Experiment: qHTS RealTime-Glo MT Cell Viability Assay in HepG2 cells - 24 hour (AID 1224867); also: nearly all actives have a fitted effect of over 50% in size
Conditions: RealTime-Glo luminescence; series mostly up to 76.8 µM
Excerpt: U.S. Tox21 Program National Center for Advancing Translational Sciences [NCATS] NIH Chemical Genomics Center [NCGC] U.S. Environmental Protection Agency [EPA] National Institutes of Environmental Health Sciences [NIEHS] National Toxicology Program [NTP] U.S. Food and Drug Administration [FDA] Tox21 Assay Overview: Measure of cell viability is critical in the cell-base assay. Analysis of cell viability is necessary for the characterization of cell responses to cytotoxic drugs and environmental stress. A RealTime-Glo MT Cell Viability Assay to monitor cell viability in real time of continues cell culture during 40 hours of compound treatment was used to screen Tox21 10K library compounds in HepG2 cells. The RealTime-Glo MT Cell Viability Assay is a nonlytic, homogeneous, bioluminescent method to measure cell viability in real time using a simple, plate-based method. The assay involves adding NanoLuc luciferase and a cell-permeant prosubstrate to cells in culture. Viable cells reduce the proprietary prosubstrate to generate a substrate for NanoLuc luciferase. This substrate diffuses from cells into the surrounding culture medium, where it is rapidly used by the NanoLuc Enzyme to produce a luminescent signal. The signal correlates with the number of viable cells, making the assay well suited for cytotoxicity studies.
Tox21 Assay Protocol Summary: The mixture of HepG2 cell suspension and reagents were dispensed at 600cells/6 ul/well in 1536-well tissue culture treated black solid bottom plates using a Multidrop dispenser. After the assay plates were incubated at a 37 C/5% CO2 incubator for 5 hours, 23 nL of compounds dissolved in DMSO, positive and negative controls was transferred to the assay plate by a pintool work station. The plates were incubated at 37 C for 40 hours. The luminescence intensity were measured at 0h, 8h, 16h, 24h, 32h and 40h time points using ViewLux plate reader during compound treatment.
Potency is read from the fitted curve at half-maximal effect.

Row | SMILES | activity change, negative = cytotoxicity | Potency
1 | C=CCCCCCCCCCCCCCCCC | 0.0094% [at 6.97 µM] | 
2 | C=CC(=C)CCCC(C)(C)OC(C)=O |  | inactive
3 | CCN(Cc1cccc(S(=O)(=O)O)c1)c1ccc(C(=C2C=CC(=[N+](CC)Cc3cccc(S(=O)(=O)[O-])c3)C=C2)c2ccccc2)cc1 |  | inactive
4 | CCCCCCCCCOC(C)=O |  | inactive
5 | CCCC1C(CC)=CC(CC)=CN1c1ccccc1 (stereo not given) |  | inactive
6 | CCOC(=O)CC(=O)C(=O)OCC |  | inactive
7 | Cc1cc(O)c(C(C)C)cc1Cl |  | inactive
8 | CCC(Cc1ccccc1)(C(=O)c1ccc(N2CCOCC2)cc1)N(C)C (stereo not given) |  | inactive
9 | CCCOCCOCCO |  | inactive
10 | CC1CC(=O)NN=C1c1ccc(NCC(C)(C)NCC(O)COc2cc(Cl)ccc2C#N)cc1 (stereo not given) |  | inactive
11 | O=C(/C=C/c1ccccc1)OCCCc1ccccc1 |  | inactive
12 | Cn1c(=O)c2c(ncn2CC(=O)O)n(C)c1=O |  | inactive
13 | CCN(CC)CCNC(=O)c1ccc(NC(C)=O)cc1 |  | inactive
14 | CCc1c2c(nc3ccc(OC(=O)N4CCC(N5CCCCC5)CC4)cc13)-c1cc3c(c(=O)n1C2)COC(=O)[C@]3(O)CC |  | inactive
15 | CO[Si](C)(OC)OC |  | inactive
16 | CC(Cl)C(Cl)Cl (stereo not given) |  | inactive
17 | CCOC(=O)/C=C/C(=O)O |  | inactive
18 | CCCCC(CC)C(=O)OCCOCCOCCOCCOC(=O)C(CC)CCCC (stereo not given) |  | inactive
19 | COCCOC |  | inactive
20 | Cc1oc(C)c(C(=O)Nc2ccccc2)c1C |  | inactive

Row | SMILES | activity change, negative = cytotoxicity | Potency
21 | CC(C)OCC1CO1 (stereo not given) |  | inactive
22 | C[C@]12CCC(=O)C=C1C=C[C@@H]1[C@@H]2CC[C@@]2(C)[C@H]1CC[C@@]21CCC(=O)O1 |  | inactive
23 | Nc1ccc(S(=O)(=O)O)c(N)c1 |  | inactive
24 | CCCCCCCCCCCCCCCCBr | 2.08% [at 15.8 µM] | 
25 | CC(C)CCCC(=O)O |  | inactive
26 | Fc1c(F)c(F)c(Br)c(F)c1F |  | inactive
27 | O=Cc1c(Cl)cccc1Cl |  | inactive
28 | C[C@@H]1C[C@H]2[C@@H]3CCC4=CC(=O)C=C[C@]4(C)[C@@]3(F)[C@@H](O)C[C@]2(C)[C@H]1C(=O)CO |  | inactive
29 | Cc1ccc(/C=N/n2c(-c3ccccc3)csc2=S)cc1 |  | inactive
30 | [O]=[Bi] | 3.35% [at 6.97 µM] | 
31 | O=[N+]([O-])c1cccc(S(=O)(=O)NCCNS(=O)(=O)c2cccc([N+](=O)[O-])c2)c1 |  | inactive
32 | c1ccc(COCc2ccccc2)cc1 |  | inactive
33 | CC(C)(CCl)c1ccccc1 |  | inactive
34 | CCOCCn1c(C2CCN(CCc3ccc(C(C)(C)C(=O)O)cc3)CC2)nc2ccccc21 |  | inactive
35 | CCC(C(=O)OCCOCCN(CC)CC)c1ccccc1 (stereo not given) |  | inactive
36 | CCCCN(CCCC)CCCOC(=O)c1ccc(N)cc1 |  | inactive
37 | C/C=C/C=C/CCCCCCCO |  | inactive
38 | CC(C)(C)CC(C)(C)c1ccc(OCCO)cc1 |  | inactive
39 | CC(=O)OCC(=O)[C@H]1CC[C@H]2[C@@H]3CCC4=CC(=O)CC[C@]4(C)[C@H]3CC[C@]12C |  | inactive
40 | O=C(CCCCCCCCC#CI)Oc1ccccc1 |  | 6.01 µM (active)
